GLD-1 TGE inh: GLD-1-TGE RNA interaction inhibition (C. elegans). Q17339. purified GLD-1 + fluorescein TGE RNA, fluorescence polarization. inhibition, % at 5.96 µM. hit rate 0.44% among 320,000. AID 2280;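 active = percent inhibition above a per-plate cutoff, the plate mean of test compounds plus 3 SD, cut at about 30% in these data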;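 note: 0% = DMSO wells with GLD-1 and probe and 100% = wells lacking GLD-1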
Target sequence (Q17339 whole entry, looked up): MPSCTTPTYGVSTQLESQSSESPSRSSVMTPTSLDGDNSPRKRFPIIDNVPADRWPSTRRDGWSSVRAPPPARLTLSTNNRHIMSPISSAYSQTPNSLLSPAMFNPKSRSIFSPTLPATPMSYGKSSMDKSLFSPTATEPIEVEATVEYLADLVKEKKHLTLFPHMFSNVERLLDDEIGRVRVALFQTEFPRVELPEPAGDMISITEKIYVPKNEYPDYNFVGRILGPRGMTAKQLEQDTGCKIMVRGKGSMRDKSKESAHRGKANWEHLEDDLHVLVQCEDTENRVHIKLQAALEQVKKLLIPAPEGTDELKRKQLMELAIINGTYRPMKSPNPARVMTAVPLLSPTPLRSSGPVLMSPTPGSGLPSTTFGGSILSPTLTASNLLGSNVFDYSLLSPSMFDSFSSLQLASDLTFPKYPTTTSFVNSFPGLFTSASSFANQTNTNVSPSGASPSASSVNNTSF
Mcl1-Bid inh: disrupts binding of human Mcl-1 to Bid peptide. AID 1021. TR-FRET Mcl-1/Bid-Dy647 peptide binding, 1536-well. inhibition, % at 21.7 µM. hit rate 0.97% among 220,000. Q07820;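 active = compounds that cut the binding signal by more than half at the single screening dose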;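 note: His-tagged Mcl-1 with europium anti-His antibody binding Bid BH3 peptide; 0% = Mcl-1 plus peptide wells and 100% = peptide-only wells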
Mcl1 Noxa PPI: disrupts binding of human Mcl-1 to Noxa peptide; Q07820; TR-FRET Mcl-1/Noxa peptide binding, 2 h; inhibition, % at 21.7 µM; hit rate 1.5% among 220,000; AID 1022;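 active = compounds that cut the protein-peptide binding signal by more than 50% relative to plate controls in a single-dose test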;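 note: His-tagged Mcl-1 with rhodamine Noxa BH3 peptide and terbium anti-His antibody; 0% = Mcl-1 plus Noxa peptide wells and 100% = peptide-only wells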
Bcl-xL primary: Bcl-xL (human) inhibition | Q07817 | GST-Bcl-xL / FITC-Bim BH3 peptide fluorescence polarization | inhibition, % at 10.9 µM | hit rate 0.7% among 320,000;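 active = inhibition above the mean of all tested compounds plus 3 SD, cutoff set per campaign, cut at about 30% in these data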;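 note: 0% = DMSO wells and 100% = unlabeled Bim-BH3 peptide competitor; inhibitors lower millipolarization by displacing the labeled peptide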
Target sequence (Q07817 whole entry, looked up): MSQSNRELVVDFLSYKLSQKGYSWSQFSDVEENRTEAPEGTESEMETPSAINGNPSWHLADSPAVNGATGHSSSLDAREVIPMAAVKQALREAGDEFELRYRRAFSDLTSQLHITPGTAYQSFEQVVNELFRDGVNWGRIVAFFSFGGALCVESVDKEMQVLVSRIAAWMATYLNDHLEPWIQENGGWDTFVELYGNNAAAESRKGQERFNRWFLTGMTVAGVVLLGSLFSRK
MCL1 BIM primary: inhibitors of human MCL1 binding to BIM-BH3 peptide; Q07820; GST-MCL1 / FITC-Bim-BH3 fluorescence polarization; inhibition, % at 10.9 µM; hit rate 0.68% among 320,000;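 active = inhibition above the mean inhibition of all tested compounds plus 3 SD, set per campaign, cut at about 40% in these data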;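 note: 0% = DMSO wells and 100% = unlabeled Bim-BH3 peptide control; higher means more loss of mP so more displacement of Bim peptide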
Bim-Mcl-1: disrupts Bim peptide binding to human Mcl-1; Q07820; Bead-based flow cytometry, Bim peptide-Mcl-1 binding; inhibition, % at 10 µM; hit rate 0.1% among 190,000; in the data active = inhibition above about 40%;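 note: 0% = no compound tracer wells and 100% = peptide blocker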
BCLXL inh confirm: Bcl-xL (human) inhibition, MCL1 counter-screen confirmation | shares compounds with MCL1 BIM primary | GST-Bcl-xL / FITC-Bim BH3 peptide FP binding | inhibition, % at 10.9 µM | hit rate 54% among 1,700 | AID 2166;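 active = inhibition above a cutoff equal to the mean inhibition of all tested compounds plus 3 SD, cut at about 30% in these data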;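 note: 0% = DMSO wells and 100% = unlabeled Bim BH3 control peptide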
MCL1 inh confirm: confirmation of human MCL1 and BIM-BH3 interaction inhibitors. shares compounds with MCL1 BIM primary. GST-MCL1 / FITC-Bim-BH3 fluorescence polarization. inhibition, % at 10.9 µM. hit rate 61% among 1,700. AID 2168;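 active = inhibition above the average of all tested compounds plus 3 SD, cut at about 40% in these data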;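 note: 0% = DMSO wells and 100% = unlabeled Bim-BH3 control peptide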
* hit, by the source's call; / = not tested or not shown; + = active, no number. In the library only some 2.3% were active in any assay of this set; here they are far more common.

SMILES | GLD-1 TGE inh | Mcl1-Bid inh | Mcl1 Noxa PPI | Bcl-xL primary | MCL1 BIM primary | Bim-Mcl-1 | BCLXL inh confirm | MCL1 inh confirm
COC(=O)CCC(=O)Nc1nccs1 | 5 | -8 | 15 | 1 | 1 | 0 | / | /
Cc1ccc(C)c(OCC(=O)NCC(c2ccco2)N2CCCCC2)c1 (centres undefined) | -1 | / | / | 1 | -4 | / | / | /
CC(=O)[C@]1(O)Cc2c(O)c3c(c(O)c2[C@@H](O[C@H]2C[C@H](N)[C@H](O)[C@H](C)O2)C1)C(=O)c1ccccc1C3=O | + | / | / | + | + | / | + | +
CC(OC(=O)C1CCN(S(=O)(=O)c2ccccc2C(F)(F)F)CC1)C(=O)N(C)Cc1ccccc1 (centres undefined) | 0 | / | / | -13 | -29 | / | / | /
CCN(Cc1nc2ccccc2c(=O)[nH]1)C(=O)CN1C(=O)NC2(CCCCC2C)C1=O (centres undefined) | 6 | / | / | 5 | 2 | / | / | /
Cc1csc(SCC(=O)NC2CCS(=O)(=O)C2)n1 (centres undefined) | -2 | / | / | / | / | / | / | /
COC/C=C/C1=CC2=CC(=O)C(C)(OC(=O)c3cnc4ccccc4n3)C(=O)C2=CO1 (centres undefined) | 58* | / | / | 74* | 96* | / | 29 | 56*
Cc1cc(C(N)=O)c2ccccc2n1 | 1 | -24 | 14 | 2 | 1 | 0 | / | /
COc1ccc2c3c(cccc13)OC2=O | 0 | / | / | 0 | -1 | / | / | /
CC1=CC(C)(C)Nc2ccc(OC(=O)CN3C(=O)c4ccccc4C3=O)cc21 | 3 | -39 | 15 | 0 | -3 | -3 | / | /
Oc1[nH]c2ccc(Br)cc2c1N=Nc1ccc(F)cc1 | 107* | / | / | 183* | + | / | 143* | 198*
COc1ccc(NS(=O)(=O)c2ccc(F)c(Cl)c2)cn1 | 99* | / | / | 103* | 124* | / | 49* | 57*
COc1ccc(OCC(O)CNC(=O)c2ccc(OC)cc2)cc1 (centres undefined) | -5 | -9 | 5 | 4 | 44* | 0 | 5 | 7
C/C=C/C=C/[C@H]1Cc2cc(O)cc(O)c2O1 | 88* | -146 | 56* | 60* | 67* | / | 57* | 83*
Cc1ccc(S(=O)(=O)N2CCN(C(=O)COC(=O)CNC(=O)c3ccc(Cl)cc3Cl)CC2)cc1 | 3 | / | / | -12 | -15 | / | / | /
O=C(NCc1ccccn1)c1cccc(NS(=O)(=O)c2cccc(F)c2)c1 | 8 | -14 | 9 | 5 | 3 | -5 | / | /
Cc1oc2ccc(O)cc2c1C(=O)c1ccccc1 | 0 | / | / | -2 | -7 | / | / | /
Cc1ccc2nc(-c3ccccc3)cc(C(=O)N3CCN(S(=O)(=O)c4c(C)noc4C)CC3)c2c1 | 2 | / | / | -4 | -7 | / | / | /
Cc1nnc(NC(=O)c2cc(-c3ccco3)nc3ccccc23)s1 | -4 | / | / | 26 | 66* | / | 7 | 33
CCOc1cccc(C(=O)Nc2ccc(N3CCCC3)cc2)c1 | 1 | / | / | 0 | 0 | / | / | /
N#Cc1ccc(CN2C(=O)NC3(CCCCCC3)C2=O)cc1 | 12 | / | / | 1 | 1 | / | / | /
CCN1CCc2nc3sc(C(=O)N4CCc5ccccc5C4)c(N)c3cc2C1 | 22 | / | / | 29 | 32 | / | / | /
COc1ccc(OC)c2c1C(=O)c1ccccc1C2=O | + | -20 | 15 | + | + | 1 | + | +
Oc1ccc(O)c(/C(=N/Nc2ccccc2)c2ccccc2)c1 | 1 | / | / | 26 | 49* | / | 17 | 13
CN1CCN(C2=C(Cl)C(=O)N(CCc3ccccc3)C2=O)CC1 | 30 | -20 | 2 | 51* | 54* | 0 | 20 | 30
SMILES | GLD-1 TGE inh | Mcl1-Bid inh | Mcl1 Noxa PPI | Bcl-xL primary | MCL1 BIM primary | Bim-Mcl-1 | BCLXL inh confirm | MCL1 inh confirm
CS/C(Nc1cc(Cl)ccc1Cl)=C(/C#N)C(=O)c1ccco1 | 1 | 7 | 45 | 8 | 54* | / | 13 | 25
Cc1cc(C)n2nc3nc4c(cc3c2n1)CCCC4 | 38* | 15 | 35 | 111* | 106* | -2 | 22 | 18
N#CC1=C(N)Oc2cc(N)ccc2C1c1ccc(F)cc1F (centres undefined) | 4 | / | / | 55* | 54* | / | 23 | 23
C=CCN1C(=O)/C(=C\C=C2\N(C)c3ccccc3C2(C)C)SC1=S | -31 | -11 | -15 | -29 | -133 | 7 | / | /
CC(=O)Oc1c(-c2ccco2)oc2ccccc2c1=O | 5 | -25 | -7 | 8 | 4 | -4 | / | /
Cc1ccc(-c2cc(C(=O)Nc3sc4c(c3C(=O)NCc3ccco3)CCC4)[nH]n2)c(O)c1 | -5 | 34 | 49 | 1 | 7 | -20 | / | /
Cc1ccc(S(=O)(=O)c2nc(-c3ccccc3)oc2N2CCCC2)cc1 | -1 | / | / | 8 | 29 | / | / | /
Oc1ccc(C2=Nn3c(nnc3-c3ccco3)SC2)cc1O | 1 | -2 | 38 | 18 | 60* | 33 | 29 | 73*
CCCCN(C(=O)c1cc(-c2ccco2)nc2ccccc12)c1c(N)n(CCCC)c(=O)[nH]c1=O | 15 | / | / | 21 | 45* | / | 17 | 31
CC1CCC(=O)N(CCC#N)CC1 (centres undefined) | -5 | / | / | 7 | 5 | / | / | /
Cc1cc(C=C2C(=O)c3ccccc3C2=O)c(C)n1-c1cccc(C(=O)O)c1 | 2 | -44 | 31 | 11 | 3 | 2 | / | /
CCc1nc2ccc(C(=O)NCCc3ccco3)cc2nc1CC | 1 | / | / | 7 | -2 | / | / | /
CC(C)C1NC2(C(=O)c3ccccc3C2=O)C2C(=O)N(c3ccc(F)cc3)C(=O)C12 (centres undefined) | 120* | -20 | 48 | 80* | 64* | -7 | 11 | 7
Cc1nnc(C)n1/N=C/c1ccc(-c2ccccc2Cl)o1 | 2 | / | / | 6 | 6 | / | / | /
O=C(NCc1ccccn1)C1CCN(S(=O)(=O)N2CCC3(CC2)OCCO3)CC1 | -1 | -6 | -4 | -1 | 3 | -1 | / | /
Cc1nc2c(c(=O)n1CCC1=CCCCC1)c1nc3ccccc3nc1n2/N=C/c1ccco1 | 10 | 74* | 94* | 39* | 49* | 6 | 32* | 58*

Screens as filed in PubChem BioAssay.
